Laboratory results: PubChem BioAssay (NCI)
About 83,000 compounds went through this panel and 20% of them were active in at least one assay; those are over-represented in the sample as a whole.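 Interpretation: 100, growth as untreated; towards 0, rising growth inhibition; 0, no net growth; 0 to -100, cell death. Compounds scoring below 10 were considered active.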 Unmarked numbers belong to inactive results. Active and inactive are the calls of the source.

Columns and labels:
Assay in all cases: NCI-60 one-dose screen, 48 h (100 = growth as untreated, 0 = no growth, -100 = all killed)
Details in all cases: 10 µM unless noted
[1] = tested on: SR leukemia
[2] = tested on: RPMI-8226 leukemia
[3] = tested on: OVCAR-8 ovarian
[4] = tested on: OVCAR-5 ovarian
[5] = tested on: OVCAR-4 ovarian
[6] = tested on: SK-OV-3 ovarian
[7] = tested on: IGROV1 ovarian
[8] = tested on: OVCAR-3 ovarian
[9] = tested on: HS 578T breast
[10] = tested on: NCI/ADR-RES ovarian
[11] = tested on: T-47D breast
[12] = tested on: BT-549 breast
[13] = tested on: SW-620 colon
[14] = tested on: MCF7 breast
[15] = tested on: HCT-116 colon
[16] = tested on: HCC-2998 colon
[17] = tested on: KM12 colon
[18] = tested on: MDA-MB-435 melanoma

Row | SMILES | growth [1] | growth [2] | growth [3] | growth [4] | growth [5] | growth [6] | growth [7] | growth [8] | growth [9] | growth [10] | growth [11] | growth [12] | growth [13] | growth [14] | growth [15] | growth [16] | growth [17] | growth [18]
1 | CSc1nc(N)n2nccc2n1 | 111% | 106% | 98.5% | 114% | 103% | 105% | 105% | 106% | 105% | 105% | 102% | 99.6% | 97.9% | 96% | 99.2% | 100% | 114% | 
2 | Cc1ccc(NC(=O)CCl)cc1Cl | 51.9% | 91% | 92.9% | 108% | 89.2% | 102% | 63.8% | 114% | 93.8% | 107% | 90.2% | 76.7% | 95.5% | 87.5% |  | 115% | 111% | 90.9%
3 | COc1cc(OC)cc(-c2ccc(-c3ccc(C(=N)N)cc3)s2)c1 | -4.93% (active) | -58.2% (active) | -27.8% (active) | -82% (active) | -67.5% (active) | -81.9% (active) | -71.1% (active) | -86.2% (active) | -51.8% (active) | -51.4% (active) | -53.6% (active) | -72.4% (active) | -73.7% (active) | -75.2% (active) | -93.3% (active) | -76.5% (active) | -84.9% (active) | 
4 | CCCOC(=O)c1c(C)n(C)c2scc[n+]12 | 13.6% | 54.8% | 72.8% | 75.1% | 73.8% | 93.9% | 15.9% | 71.2% | 77.6% | 78.9% | 92.8% | 80.5% | 77.8% | 96.7% | 70.3% | 184% | 74% | 
5 | CC(C)(C)c1cc(C[P+](c2ccc(Cl)cc2)(c2ccc(Cl)cc2)c2ccc(Cl)cc2)cc(C(C)(C)C)c1O | 39.5% | 10.9% | 85.8% | 105% | 79.2% | 88.9% | 52.1% | 90.3% | 105% | 97.2% | 56.1% | 102% | 79.6% | 65.1% | 40.7% | 107% | 88.9% | 84.7%
6 | Cc1nnc(/N=C2\NC(=O)/C(=C/C=C/c3ccccc3)S2)s1 | 34.8% | 44.8% | 49.5% | 88.3% | 48.5% | 58.3% | 51.8% | 38.5% | 71.7% | 44.8% | 53.8% | 52.2% | 74.1% | 39.9% |  | 67% | 42.7% | 16.3%
7 | COc1ccc(C2=C/C(=C\c3ccc(Cl)cc3)C(=O)NN2C(=S)NN)cc1 | 93% | 86.5% | 94.2% | 112% | 90% | 89.5% | 107% | 111% | 96.6% | 94.5% | 76.6% | 101% | 99.4% | 75.3% | 94.9% | 109% | 100% | 109%
8 | CCCCCc1ccnc(CC(=O)c2ccc(OC)cc2)c1 | 91.5% | 76.7% | 86.1% | 89.7% | 76.5% | 92.5% | 108% | 93.7% | 107% | 108% | 82.3% | 93.8% | 88.4% | 87.4% | 78.2% | 101% | 99.9% | 102%
9 | COc1cc(OC)c(NC(=O)n2ncc3cc(Nc4ncnc5ccccc45)ccc32)cc1Cl | 89.6% | 101% | 110% | 74.2% | 99.8% | 110% | 56.4% | 91.3% | 112% | 97.3% | 97.3% | 78.1% | 116% | 98.1% | 101% | 89.7% | 104% | 105%
